Only some compounds are listed: those with a hit (about 3.6% of all), similar ones and a draw of the others.
mHTT-CaM PPI inh – mutant huntingtin-calmodulin interaction inhibitors – biochemical, AlphaScreen, primary screen; P42858; AlphaScreen His-mHTT/GST-CaM binding, luminescence; inhibition, % at 15 µM; actives 3.6% (n = 190,000); AID 1671202, 2021;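 also: 0% = both proteins with DMSO and 100% = one protein alone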
Pf apPOL block – Pf-apPOL inhibitors, biochemical, fluorescence; Recombinant Pf-apPOL, molecular beacon fluorescence, 1.5 h; inhibition, % at 10 µM; actives 0.25% (n = 210,000)
Numbers without * were called inactive; . = no result shown; + = active, no number. Rule as the data show it: active = inhibition above about 50%; inactive = the rest.

SMILES	mHTT-CaM PPI inh	Pf apPOL block
CN(C)C(=O)c1cc2c(s1)CCC(C(=O)NCc1cc(F)cc(F)c1)C2 (stereo not drawn)	2.4	-4.7
CC(=O)Nc1cc(C(=O)NC2CCCC2)c2ccc(C)nc2c1	100.3*	16.5
COc1ccc(C(=S)NN)cc1	58.2*	.
CC1=NN(c2ccccc2)C(=O)/C1=C/c1ccc(Oc2ccc([N+](=O)[O-])cc2[N+](=O)[O-])cc1	52.0*	0.5
O=C(c1cccc(F)c1)N1CCCC1c1ccc(F)cc1 (stereo not drawn)	-11.2	-1.2
Cc1ccc(C(=O)Nc2c3c(nn2C(C)(C)C)CS(=O)(=O)C3)cc1	3.0	88.1*
CC(=O)N1CCN(c2nc3c(s2)CC(C(=O)Nc2cccc(C(C)(C)C)c2)CC3)CC1 (stereo not drawn)	54.3*	1.7
Cc1ccc(/C=C2\Sc3ccccc3N(CC(=O)NCc3ccccn3)C2=O)cc1	80.0*	-1.1
CCCCC(=O)NC(c1ccc(N(C)C)cc1)c1ccc2cccnc2c1O (stereo not drawn)	100.0*	0.8
NC(=O)CCn1c(Cc2ccccc2)nc2ccccc21	-0.5	-2.9
COc1cc(Cl)c(S(=O)(=O)n2nnc3ccccc32)cc1Cl	-4.1	-12.5
CC1CCC2(CC1)NC(=O)N(CC(=O)Nc1cccc(C(C)C)c1)C2=O (stereo not drawn)	-0.8	-5.0
O=C(Nc1ccccc1I)c1cccc([N+](=O)[O-])c1	5.5	-4.1
COc1ccccc1C(=O)O/N=C1\C=C(C(C)C)C(=O)C=C1C	+	-4.9
O=C1C(=Cc2cc3ccccc3o2)Oc2c1ccc(O)c2CN1CCCCCC1	4.7	-7.1
C[n+]1cccc(S(=O)(=O)Nc2ccc(Cl)cc2C(=O)Nc2ccc(Cl)cc2)c1	8.0	6.5
Cc1ccc(CNC(=O)Cc2cn(C)c3ncccc23)cc1	-15.0	1.5
O=c1oc2ccc(Br)cc2cc1-c1nc2ccccc2[nH]1	-5.0	82.9*
COc1ccc([C@H]2C=C3CNS(=O)(=O)[C@H]3C[C@H]2OC(=O)c2ccc(Cl)cc2)cc1	60.2*	-6.1
Cn1cnc([N+](=O)[O-])c1Sc1nc2ccccc2[nH]1	2.0	-0.4
COc1ccc(C2=C/C(=C3/c4ccccc4-c4ncccc43)C(=O)O2)c(OC)c1	22.0	-5.2
NC(=O)c1ccc(-c2ccc(N3C(c4ccsc4)=Cc4ccc(F)cc4C3CC(=O)c3ccco3)cc2)cc1 (stereo not drawn)	58.4*	-2.1
CS(=O)(=O)N1CC(C(=O)Nc2ccc3c(c2)OCCO3)C2(CCCCC2)C1 (stereo not drawn)	11.5	5.2
N#CC1=C(N)Oc2n[nH]c(-c3ccc(Cl)cc3)c2C1c1ccc(F)cc1 (stereo not drawn)	17.0	0.1
O=C(NC(Nc1ccc(Cl)cc1)C(Cl)(Cl)Cl)c1ccco1 (stereo not drawn)	3.0	4.4
SMILES	mHTT-CaM PPI inh	Pf apPOL block
CCC(CO)NCC(O)Cn1c2ccccc2c2ccccc21 (stereo not drawn)	-3.0	-3.1
O=C(CSc1ccc(-c2ccc(-n3cccn3)cc2)nn1)NCc1ccco1	2.3	0.7
Cc1ccccc1CSCc1ccc(C(=O)N2CCC(c3ccncc3)CC2)o1	57.6*	-1.1
COc1ccc(S(=O)(=O)N2CC=C(c3ccccc3)CC2)c(OC)c1	.	-13.4
Cc1ccc(C)n1-c1ccc(Cc2ccncc2)cc1	64.9*	-4.0
COc1ccc(-c2ccc(/C=C3\SC(=N)NC3=O)o2)c([N+](=O)[O-])c1	59.0*	1.2
O=C1NC(=O)N(c2ccccc2F)C(=O)/C1=C/c1cn(CC(=O)N2CCCCC2)c2ccccc12	59.0*	-2.4
CC(C)C(=O)NCc1csc(C2CCN(C(=O)Cc3ccccc3Cl)CC2)n1	-1.2	1.3
CC1=NN(c2cccc(F)c2)C(=O)/C1=C/c1ccc(N(C)C)cc1	10.0	-10.5
COc1cccc(-c2cc(C(=O)N3CCN(c4ncccn4)CC3)n(C)n2)c1	4.7	-8.9
COc1cc2c(cc1OC)C(C(=O)Nc1cc(C)ccn1)C1c3ccccc3CCN1C2=O (stereo not drawn)	69.0*	-1.0
C=CCNc1nc(-c2ccc(C)cc2)nc2ccccc12	-48.0	-1.2
Nc1nnc(SCC(=O)Nc2nnc(-c3ccccc3)s2)s1	-0.7	-5.4
O=C(C1CC(=O)N(c2ccccc2)C1)N1CCSCC1 (stereo not drawn)	-0.1	3.6
CCOc1cc(C2C3=C(CCCC3=O)NC3=C2C(=O)CCC3)ccc1OCc1cccc(F)c1	75.1*	-29.9
CC[C@H]1C(c2cccc(C)c2)=NN(c2ccccc2)[C@@H]1CO	-8.8	-8.2
NC(=O)c1c(NC(=O)C2CCCCC2)sc2c1CCCC2	1.6	-6.7
Cc1ccc(F)cc1S(=O)(=O)N1CCC2(C1)C(=O)Nc1ccccc12 (stereo not drawn)	8.4	1.0
COc1ccc(CCNC(=O)C2CCCC2)cc1	-2.6	1.8
O=C(NCc1cccnc1)c1ccc(N2CCN(c3ccccn3)CC2)c([N+](=O)[O-])c1	30.0	-5.3
CC(CCC(=O)O)C1CCC2C3CC(O)C4CC(O)CCC4(C)C3CCC12C (stereo not drawn)	19.0	-8.9
O=C(Cn1ccc2ccc(N3CCCCCC3)nc21)NC1CCCCC1	50.2*	2.2
